From PubChem BioAssay (NCATS)
Inconclusive results are not listed. A call without a number means that no potency is given here. Activity calls are given as the source filed them. The call rests on the fitted dose curve; in most records, active means well fitted curve in the direction sought with a large enough effect; inconclusive means small, poorly fitted or top-dose-only effect, or another doubt; inactive means no such curve, though single readings can be large; an effect the other way counts as inactive or inconclusive.

Key:
[1] = qHTS of pediatric cancer cell lines to identify multiple opportunities for drug repurposing: Primary screen for SK-N-SH cells (AID 1347098); further: nearly all actives have a fitted effect of over 65% in size
In short: (§1)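 Cells (500-1,000/well) rested 5 h, then received compounds for 48 h; metabolically active cells were measured by CellTiter-Glo luminescence. Final concentrations spanned up to 46 µM (MIPE, 11-point) or 0.59 nM-46 µM (NPC, 8-point) in primary screens, 11-point in follow-ups.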

[2] = qHTS of pediatric cancer cell lines to identify multiple opportunities for drug repurposing: Primary screen for NB1643 cells (AID 1347099); further: nearly all actives have a fitted effect of over 50% in size; further: potency means the concentration at half of the fitted maximal effect
In short: (§2)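 Readout: CellTiter-Glo luminescence, 48 h treatment. Controls DMSO (neutral) and bortezomib 2.3 µM final (positive). Potency and efficacy taken from primary-screen concentration-response curves.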

[3] = qHTS of pediatric cancer cell lines to identify multiple opportunities for drug repurposing: Primary screen for LAN-5 cells (AID 1347100)
In short: as §1

[4] = qHTS of pediatric cancer cell lines to identify multiple opportunities for drug repurposing: Primary screen for BT-12 cells (AID 1347101); further: nearly all actives have a fitted effect of over 25% in size; further: potency means the concentration at half of the fitted maximal effect
In short: as §1

[5] = qHTS of pediatric cancer cell lines to identify multiple opportunities for drug repurposing: Primary screen for Rh18 cells (AID 1347102); further: nearly all actives have a fitted effect of over 65% in size; further: potency means the concentration at half of the fitted maximal effect
In short: as §1

[6] = qHTS of pediatric cancer cell lines to identify multiple opportunities for drug repurposing: Primary screen for OHS-50 cells (AID 1347103); further: nearly all actives have a fitted effect of over 40% in size; further: potency means the concentration at half of the fitted maximal effect
In short: as §1

[7] = qHTS of pediatric cancer cell lines to identify multiple opportunities for drug repurposing: Primary screen for RD cells (AID 1347104); further: nearly all actives have a fitted effect of over 55% in size; further: potency means the concentration at half of the fitted maximal effect
In short: as §2

[8] = qHTS of pediatric cancer cell lines to identify multiple opportunities for drug repurposing: Primary screen for MG 63 (6-TG R) cells (AID 1347105); further: nearly all actives have a fitted effect of over 50% in size; further: potency means the concentration at half of the fitted maximal effect
In short: as §2

[9] = qHTS of pediatric cancer cell lines to identify multiple opportunities for drug repurposing: Primary screen for control Hh wild type fibroblast cells (AID 1347106);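 further: series mostly up to about 46 µM; a drop in luminescence marks cytotoxicity and a rise apparent proliferation; nearly all actives have a fitted effect of over 55% in size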
In short: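 Cells (500-1,000/well) in growth media were settled 5 h at 37 degrees C, then given compounds for 48 h. Viability was read as CellTiter-Glo luminescence. Primary runs used MIPE at 11 points (0.78 nM-46 µM) and NPC at 8 points (0.59 nM-46 µM); follow-ups used 11 points.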

[10] = qHTS of pediatric cancer cell lines to identify multiple opportunities for drug repurposing: Primary screen for Saos-2 cells (AID 1347097); further: nearly all actives have a fitted effect of over 40% in size; further: potency means the concentration at half of the fitted maximal effect
In short: as §2

[11] = qHTS of pediatric cancer cell lines to identify multiple opportunities for drug repurposing: Primary screen for Rh41 cells (AID 1347108); further: nearly all actives have a fitted effect of over 70% in size; further: potency means the concentration at half of the fitted maximal effect
In short: as §2

[12] = qHTS of pediatric cancer cell lines to identify multiple opportunities for drug repurposing: Primary screen for Rh30 cells (AID 1347107); further: series mostly up to about 46 µM; nearly all actives have a fitted effect of over 75% in size
In short: as §1

[13] = qHTS of pediatric cancer cell lines to identify multiple opportunities for drug repurposing: Confirmatory screen for NB1643 cells (AID 1347109); further: nearly all actives have a fitted effect of over 45% in size
In short: as §1

[14] = qHTS of pediatric cancer cell lines to identify multiple opportunities for drug repurposing: Confirmatory screen for A673 cells (AID 1347110);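 further: cells exposed to compound for 48 h before the viability read; nearly all actives have a fitted effect of over 65% in size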
In short: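 A673 cells at 500-1,000 cells/well were dosed 5 h after plating, in dilution series up to 46 uM final; primary runs used 8 or 11 points and confirmatory runs used 11 points. Viability was read by CellTiter-Glo luminescence after 48 h, against DMSO and 2.3 uM bortezomib controls.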

[15] = qHTS of pediatric cancer cell lines to identify multiple opportunities for drug repurposing: Confirmatory screen for SK-N-MC cells (AID 1347111);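 further: cells exposed to compound for 48 h before the readout; nearly all actives have a fitted effect of over 70% in size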
In short: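 Seed 500-1,000 cells/well; rest 5 h at 37 degrees C. Pin-transfer compounds, 11-point titration. Incubate 48 h. Add CellTiter-Glo, 15 min RT, read luminescence.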

[16] = qHTS of pediatric cancer cell lines to identify multiple opportunities for drug repurposing: Confirmatory screen for BT-12 cells (AID 1347112); further: nearly all actives have a fitted effect of over 55% in size
In short: as §1

[17] = qHTS of pediatric cancer cell lines to identify multiple opportunities for drug repurposing: Confirmatory screen for NB-EBc1 cells (AID 1347115);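 further: cells exposed to compound for 48 h before the viability read; nearly all actives have a fitted effect of over 45% in size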
In short: as §1

[18] = qHTS of pediatric cancer cell lines to identify multiple opportunities for drug repurposing: Confirmatory screen for SJ-GBM2 cells (AID 1347116); further: nearly all actives have a fitted effect of over 60% in size
In short: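 Viability measured as metabolically active cells via CellTiter-Glo luminescence following 48 hours of compound exposure, 11-point dilutions in confirmatory testing. 500-1,000 cells/well plated 5 hours before dosing; controls were DMSO and 2.3 µM bortezomib.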

[19] = qHTS of pediatric cancer cell lines to identify multiple opportunities for drug repurposing: Confirmatory screen for BT-37 cells (AID 1347117); further: nearly all actives have a fitted effect of over 55% in size
In short: as §1

## COc1ccc2c(c1)CCCC2=O
[1]
  Potency: inactive
[2]
  Potency: inactive
[3]
  Potency: inactive
[4]
  Potency: inactive
[5]
  Potency: inactive
[6]
  Potency: inactive
[7]
  Potency: inactive
[8]
  Potency: inactive
[9]
  Potency: inactive

## O=C1Nc2ccccc2C1(c1ccc(O)cc1)c1ccc(O)cc1
[10]
  Potency: inactive
[3]
  Potency: inactive
[4]
  Potency: inactive
[5]
  Potency: inactive
[6]
  Potency: 0.872 µM (active)
[7]
  Potency: inactive
[8]
  Potency: 0.133 µM (active)
[9]
  Potency: inactive
[11]
  Potency: inactive

## CCc1cc2cc(OC)c(OC)cc2c(Cc2ccccc2)n1
[10]
  Potency: inactive
[2]
  Potency: inactive
[4]
  Potency: inactive
[5]
  Potency: inactive
[6]
  Potency: 21.9 µM (active)
[7]
  Potency: inactive
[8]
  Potency: inactive
[9]
  Potency: inactive
[12]
  Potency: inactive
[11]
  Potency: inactive
[13]
  Potency: inactive
[14]
  Potency: inactive
[15]
  Potency: inactive
[16]
  Potency: inactive
[17]
  Potency: inactive
[18]
  Potency: inactive
[19]
  Potency: inactive

## C[C@@H](C1=C(CCN(C)C)Cc2ccccc21)c1ccccn1
[10]
  Potency: inactive
[2]
  Potency: inactive
[3]
  Potency: inactive
[4]
  Potency: inactive
[5]
  Potency: inactive
[7]
  Potency: inactive
[8]
  Potency: inactive
[9]
  Potency: inactive
[12]
  Potency: inactive
[11]
  Potency: inactive

## CN1CCC(Nc2ncc3ncnc(Nc4ccc(F)c(Cl)c4)c3n2)CC1
[10]
  Potency: inactive
[2]
  Potency: inactive
[5]
  Potency: 26.6 µM (active)
[6]
  Potency: 27.6 µM (active)
[8]
  Potency: inactive
[12]
  Potency: inactive
[11]
  Potency: inactive

## CCOCCn1c(C2CCN(CCc3ccc(C(C)(C)C(=O)O)cc3)CC2)nc2ccccc21
[10]
  Potency: inactive
[2]
  Potency: inactive
[4]
  Potency: inactive
[5]
  Potency: inactive
[6]
  Potency: inactive
[7]
  Potency: inactive
[8]
  Potency: inactive
[9]
  Potency: inactive
[12]
  Potency: inactive
[11]
  Potency: inactive

## CCC[C@H](N[C@@H](C)C(=O)N1[C@H](C(=O)O)C[C@@H]2CCCC[C@@H]21)C(=O)OCC
[10]
  Potency: inactive
[4]
  Potency: inactive
[5]
  Potency: inactive
[7]
  Potency: inactive
[8]
  Potency: inactive
[9]
  Potency: inactive
[12]
  Potency: inactive
[11]
  Potency: inactive

## CC(=O)Nc1ccn(C2COC(COC(=O)c3ccccc3)O2)c(=O)n1 (stereo unspecified)
[10]
  Potency: inactive
[5]
  Potency: inactive
[7]
  Potency: inactive
[9]
  Potency: inactive
[12]
  Potency: inactive
[11]
  Potency: inactive

## CCCCCCCCCCCCCCCCCCNC(=O)OC1CCN(C(=O)OC[C@H](COC(=O)N(Cc2cccc[n+]2CC)C(=O)c2ccccc2OC)OC)CC1
[10]
  Potency: 23.7 µM (active)
[4]
  Potency: 8.71 µM (active)
[6]
  Potency: 11 µM (active)
[7]
  Potency: 23.7 µM (active)
[9]
  Potency: inactive

## C#Cc1ccc(-c2ccccc2F)cc1
[10]
  Potency: inactive
[2]
  Potency: inactive
[3]
  Potency: inactive
[4]
  Potency: inactive
[5]
  Potency: inactive
[6]
  Potency: inactive
[7]
  Potency: inactive
[9]
  Potency: inactive
[12]
  Potency: inactive
[11]
  Potency: inactive

## CC(CC(C#N)(c1ccccc1)C(C)C)N(C)C (stereo unspecified)
[1]
  Potency: inactive
[2]
  Potency: inactive
[3]
  Potency: inactive
[4]
  Potency: inactive
[5]
  Potency: inactive
[6]
  Potency: inactive
[7]
  Potency: inactive
[8]
  Potency: inactive
[9]
  Potency: inactive

## OC1(c2ccc(Cl)c(C(F)(F)F)c2)CCN(CCCC(c2ccc(F)cc2)c2ccc(F)cc2)CC1
[10]
  Potency: 11.9 µM (active)
[4]
  Potency: 21.9 µM (active)
[5]
  Potency: 23.7 µM (active)
[6]
  Potency: 3.89 µM (active)
[7]
  Potency: 21.1 µM (active)
[8]
  Potency: 13.3 µM (active)
[11]
  Potency: 16.8 µM (active)

## N#CSCC(=O)O
[10]
  Potency: inactive
[3]
  Potency: inactive
[4]
  Potency: inactive
[5]
  Potency: inactive
[6]
  Potency: inactive
[7]
  Potency: inactive
[9]
  Potency: inactive

## CO[C@@H]1[C@@H](O[C@@H]2O[C@H](C)[C@@H](O[C@H]3C[C@@](C)(O)[C@@H](O)[C@H](C)O3)[C@H](N(C)C)[C@H]2O)[C@@H](CC=O)C[C@@H](C)[C@@H](O[C@@H]2CC[C@H](N(C)C)[C@@H](C)O2)/C=C/C=C/C[C@@H](C)OC(=O)C[C@H]1OC(C)=O
[10]
  Potency: inactive
[2]
  Potency: inactive
[5]
  Potency: inactive
[7]
  Potency: inactive
[9]
  Potency: inactive
[12]
  Potency: inactive
[11]
  Potency: inactive

## C[C@H]1C[C@@H]2[C@H]([C@@H](O)C[C@@]3(C)[C@H]2CC[C@]3(O)C(=O)CO)[C@@]2(C)C=CC(=O)C=C12
[10]
  Potency: inactive
[3]
  Potency: inactive
[4]
  Potency: inactive
[6]
  Potency: inactive
[7]
  Potency: inactive
[8]
  Potency: inactive
[12]
  Potency: inactive
[11]
  Potency: inactive
[14]
  Potency: inactive
[16]
  Potency: inactive
[17]
  Potency: inactive
[18]
  Potency: inactive

## Nc1ccc(C(=O)OCC(O)CO)cc1 (stereo unspecified)
[10]
  Potency: inactive
[2]
  Potency: 0.001 µM (active)
[4]
  Potency: inactive
[5]
  Potency: inactive
[6]
  Potency: inactive
[7]
  Potency: inactive
[8]
  Potency: inactive
[9]
  Potency: inactive
[12]
  Potency: inactive

## C/C(=C(/OCCOc1ccc(Cl)cc1)c1ccc(Cl)cc1Cl)n1ccnc1
[10]
  Potency: inactive
[3]
  Potency: inactive
[8]
  Potency: inactive
[9]
  Potency: inactive
[12]
  Potency: inactive
[11]
  Potency: inactive

## CN1CCC(N(Cc2cccs2)c2ccccc2)CC1
[10]
  Potency: 21.1 µM (active)
[4]
  Potency: 21.9 µM (active)
[8]
  Potency: inactive
[9]
  Potency: inactive
[12]
  Potency: inactive

## Cc1c(C)c2c(c(C)c1OC(=O)CCC(=O)OCCO)CC[C@@](C)(CCC[C@H](C)CCC[C@H](C)CCCC(C)C)O2
[10]
  Potency: inactive
[9]
  Potency: inactive
[12]
  Potency: inactive

## Cc1[nH]cnc1-c1ccc(Cl)cc1
[10]
  Potency: inactive
[2]
  Potency: inactive
[3]
  Potency: inactive
[4]
  Potency: inactive
[6]
  Potency: inactive
[7]
  Potency: inactive
[9]
  Potency: inactive
[12]
  Potency: inactive
[11]
  Potency: inactive

## CCC(CN)=C(c1ccccc1)c1ccccc1
[10]
  Potency: inactive
[2]
  Potency: inactive
[3]
  Potency: inactive
[4]
  Potency: inactive
[5]
  Potency: inactive
[7]
  Potency: inactive
[8]
  Potency: inactive
[9]
  Potency: inactive
[12]
  Potency: inactive
[11]
  Potency: inactive

## CC(Oc1c(Cl)cccc1Cl)C1=NCCN1 (stereo unspecified)
[10]
  Potency: inactive
[2]
  Potency: inactive
[3]
  Potency: inactive
[4]
  Potency: inactive
[7]
  Potency: inactive
[8]
  Potency: inactive
[9]
  Potency: inactive
[11]
  Potency: inactive

## Cc1ccc(/C=N/n2c(-c3ccccc3)csc2=S)cc1
[10]
  Potency: inactive
[2]
  Potency: inactive
[3]
  Potency: inactive
[7]
  Potency: inactive
[8]
  Potency: inactive
[9]
  Potency: inactive
[12]
  Potency: inactive
[11]
  Potency: inactive

## O=C(O)Cn1c(=O)n(Cc2ccc(Br)cc2F)c(=O)c2ccc(Cl)cc21
[10]
  Potency: inactive
[2]
  Potency: inactive
[3]
  Potency: inactive
[4]
  Potency: inactive
[5]
  Potency: inactive
[7]
  Potency: inactive
[8]
  Potency: inactive
[9]
  Potency: inactive
[12]
  Potency: inactive
[11]
  Potency: inactive
